In PubChem BioAssay (NCATS):
Records with an inconclusive call do not appear. Unmarked numbers belong to inactive results. Activity calls are given as the source filed them. Calls come from the whole dose curve; as a rule, active = well fitted inhibition curve with a large enough effect; inconclusive = small, poorly fitted or top-dose-only effect; inactive = flat fitted curve, though single readings scatter.

target: Glutathione peroxidase 1 (Homo sapiens) (UniProt P07203); test: Primary qHTS Assay for Inhibitors of Recombinant Selenoprotein Glutathione Peroxidase 1 (GPX1) (AID 1845191); settings: recombinant GPX1, GR-coupled NADPH fluorescence, 15 min; series mostly up to 48.8 µM; activity, negative = inhibition: at the top concentration; note: nearly all actives have a fitted effect of over 65% in size
Sequence (P07203 whole entry, looked up): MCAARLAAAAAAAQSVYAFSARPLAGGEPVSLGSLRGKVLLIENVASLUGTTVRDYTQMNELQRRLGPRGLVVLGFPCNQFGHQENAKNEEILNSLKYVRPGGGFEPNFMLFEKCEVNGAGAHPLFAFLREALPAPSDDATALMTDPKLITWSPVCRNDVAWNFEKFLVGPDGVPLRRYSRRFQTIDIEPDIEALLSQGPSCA
Summary of the method: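 10 nM GPX1 + cpd, 30 min RT; start w/ 1 mM GSH, 0.5 mM cumene hydroperoxide, 0.5 mM NADPH, 100 nM GR, 0.01% BSA; buffer 50 mM Tris-HCl pH 7.5, 2 mM EDTA, 150 mM NaCl; Fl 340/450, 0 & 15 min.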
% is set by controls: 0 for no effect and ±100 for the full control effect.

| Structure (SMILES) | activity, negative = inhibition | outcome | Potency |
| --- | --- | --- | --- |
| N[C@H](Cc1c[nH]c2ccccc12)C(=O)O | -24.6% | – | – |
| CC1(C)O[C@@H]2[C@@H](CO[C@@]3(COS(N)(=O)=O)OC(C)(C)O[C@@H]23)O1 | -13.6% | – | – |
| CCC(=O)c1c(O)cc(O)cc1O | -11.5% | – | – |
| CC(=O)c1ccc2c(c1)N(CCCN1CCC(CCO)CC1)c1ccccc1S2 | -18.1% | – | – |
| NCCC(O)(P(=O)(O)O)P(=O)(O)O | – | inactive | – |
| CCCCOc1ccc(C(=O)CCN2CCCCC2)cc1 | – | inactive | – |
| CC1(C)O[C@@H]2C[C@H]3[C@@H]4C[C@H](F)C5=CC(=O)CC[C@]5(C)[C@H]4[C@@H](O)C[C@]3(C)[C@]2(C(=O)CO)O1 | – | inactive | – |
| O=C1OCCN1/N=C/c1ccc([N+](=O)[O-])o1 | -15.5% | – | – |
| CCN(CC)C(=O)/C(C#N)=C/c1cc(O)c(O)c([N+](=O)[O-])c1 | 4.14% | – | – |
| COc1ccc(CCN2CCC(Nc3nc4ccccc4n3Cc3ccc(F)cc3)CC2)cc1 | -28.1% | – | – |
| CCOC(=O)[C@H](CCc1ccccc1)N[C@@H](C)C(=O)N1Cc2ccccc2C[C@H]1C(=O)O | – | – | inactive |
| CCCC(=O)O[C@]1(C(=O)CO)CC[C@H]2[C@@H]3CCC4=CC(=O)CC[C@]4(C)[C@H]3[C@@H](O)C[C@@]21C | -6.98% | – | – |
| CC[C@@H](CO)NCCN[C@@H](CC)CO | 0.426% | – | – |
| CCN1CCCC1=O | -9.36% | – | – |
| C[C@@H]1C[C@H]2[C@@H]3CCC4=CC(=O)C=C[C@]4(C)[C@@]3(F)[C@@H](O)C[C@]2(C)[C@H]1C(=O)CO | -5.09% | – | – |
| CC(C)(C(=O)c1cccnc1)c1cccnc1 | – | inactive | – |
| Cc1cccn2c(=O)c(-c3nnn[nH]3)cnc12 | -23.9% [at 27.7 µM] | – | – |
| C=C1C(=C/C=C2\CCC[C@]3(C)[C@@H]([C@H](C)/C=C/[C@@H](O)C4CC4)CC[C@@H]23)C[C@@H](O)C[C@@H]1O | – | – | inactive |
| CC[N+](CC)(CCNC(=O)C(=O)NCC[N+](CC)(CC)Cc1ccccc1Cl)Cc1ccccc1Cl | -14.2% | – | – |
| CCN(CCCc1ccccc1)CCCc1ccccc1 | -9.26% | – | – |

| Structure (SMILES) | activity, negative = inhibition | outcome | Potency |
| --- | --- | --- | --- |
| CN(C)/N=N/c1nc[nH]c1C(N)=O | – | inactive | – |
| C[C@H]1[C@H](NC(=O)/C(=N/OC(C)(C)C(=O)O)c2csc(N)n2)C(=O)N1S(=O)(=O)O (stereo in doubt) | – | inactive | – |
| COc1cc(OC)cc(OC)c1 | – | inactive | – |
| CNCC[C@@H](Oc1ccccc1C)c1ccccc1 | -15.6% | – | – |
| CC(=O)Oc1ccc(C(c2ccc(OC(C)=O)cc2)c2ccccn2)cc1 | -9.39% | – | – |
| CCCCOc1ccc(OCCCN2CCOCC2)cc1 | – | inactive | – |
| N[C@H](CO)C(=O)O | – | – | inactive |
| CCCCCCc1ccc(O)cc1O | – | inactive | – |
| CN(C(=O)CN(CCO)CC(=O)N(C)C(C)(C)Cc1ccccc1)C(C)(C)Cc1ccccc1 | 1.69% | – | – |
| N[C@@H](CCC(=O)N[C@@H](CS)C(=O)NCC(=O)O)C(=O)O | – | inactive [at 27.7 µM] | – |
| CN(C)CCOc1ccccc1Cc1ccccc1 | -13.1% | – | – |
| C[n+]1c2cc(N)ccc2cc2ccc(N)cc21 (tested in a mixture with another compound) | -25% | – | – |
| CN(C)CC/C=C1\c2ccccc2Sc2ccc(Cl)cc21 | – | inactive | – |
| CCOC(=O)n1ccn(C)c1=S | -15.3% | – | – |
| O=C(O)CCCCC(=O)O | -25.9% | – | – |
| O=C(CCCN1CCC(O)(c2ccc(Br)cc2)CC1)c1ccc(F)cc1 | 4.54% | – | – |
| COc1cc2c(cc1OC)C(=O)C(CC1CCN(Cc3ccccc3)CC1)C2 (centres undefined) | -18.4% | – | – |
| CCN(CC)C(=O)N1CCN(C)CC1 | -18.6% | – | – |
| O=C1OC2(c3ccc(O)cc3Oc3cc(O)ccc32)c2ccccc21 | -23.2% | – | – |
